Compounds without any hit were thinned out: in the full panel of roughly 83,000, 20% have a hit.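 Results are percent growth after 48 hours of single-concentration exposure. 100 means growth as in untreated cells, lower positive values show inhibition; negative values down to -100 show cell death.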 A number with no mark means an inactive call. Activity calls are given as the source filed them. The calls were made as follows: active = growth percent below 10; inactive = the rest.
What was measured:
Assay in all cases: NCI-60 one-dose screen, 48 h (100 = growth as untreated, 0 = no growth, -100 = all killed)
Conditions in all cases: 10 µM unless noted
NCI-H23 lung = tested on: NCI-H23 lung
NCI-H226 lung = tested on: NCI-H226 lung
NCI-H322M lung = tested on: NCI-H322M lung
HOP-62 NSCLC = tested on: HOP-62 NSCLC
NCI-H460 lung = tested on: NCI-H460 lung
HOP-92 NSCLC = tested on: HOP-92 NSCLC
NCI-H522 lung = tested on: NCI-H522 lung
A549/ATCC NSCLC = tested on: A549/ATCC NSCLC
786-0 renal = tested on: 786-0 renal
COLO 205 colon = tested on: COLO 205 colon
DU-145 prostate = tested on: DU-145 prostate
MALME-3M melanoma = tested on: MALME-3M melanoma
MDA-MB-231 breast = tested on: MDA-MB-231 breast
RXF 393 renal = tested on: RXF 393 renal
SF-268 CNS = tested on: SF-268 CNS
SF-295 CNS = tested on: SF-295 CNS
SF-539 CNS = tested on: SF-539 CNS
UACC-257 melanoma = tested on: UACC-257 melanoma
M14 melanoma = tested on: M14 melanoma

Row | SMILES | growth (NCI-H23 lung) | growth (NCI-H226 lung) | growth (NCI-H322M lung) | growth (HOP-62 NSCLC) | growth (NCI-H460 lung) | growth (HOP-92 NSCLC) | growth (NCI-H522 lung) | growth (A549/ATCC NSCLC) | growth (786-0 renal) | growth (COLO 205 colon) | growth (DU-145 prostate) | growth (MALME-3M melanoma) | growth (MDA-MB-231 breast) | growth (RXF 393 renal) | growth (SF-268 CNS) | growth (SF-295 CNS) | growth (SF-539 CNS) | growth (UACC-257 melanoma) | growth (M14 melanoma)
1 | CC(C)(C)[Si](C)(C)OC1[C@@H](O[Si](C)(C)C(C)(C)C)[C@@H](CNC(=O)NC(=O)CCl)O[C@H]1n1cnc2c(NC(=O)Nc3ccccc3)ncnc21 (some centres undefined) | -93.3% (active) | -93.8% (active) | 120% | -95.5% (active) | 11.9% | -74% (active) | -61.9% (active) | 1.49% (active) | -93.8% (active) | -18.3% (active) | -2.39% (active) | -70.2% (active) | -72.7% (active) | -93.1% (active) | -77.4% (active) | -71.2% (active) | -86.2% (active) | 14.1% | -56% (active)
2 | N#Cc1c(-c2ccccc2)nc2c(c(-c3ccccc3)nn2-c2ccccc2)c1-c1ccc(O)cc1 | 44.1% | 54% | 66.9% | 25.3% | 9.14% (active) | 50.1% | 0.943% (active) | 41.4% | 3.44% (active) | 41.9% | 49.4% | 43.8% | 23.8% | -17.6% (active) | 55.5% | -43.1% (active) | 23.3% | 71.3% | 56.4%
3 | CC(c1ccccc1)C(C(=O)c1ccccc1)c1ccccc1 (centres undefined) | 84.6% | 73.5% | 103% | 44.8% | 88.3% | 107% | 68.4% | 80% | 83.5% | 112% | 105% | 109% | 71.6% | 90.6% | 94.2% | 91.8% | 98.1% | 105% | 89.7%
4 | CCOC(=O)C1=C(CCl)NC(=O)NC1c1ccc2c(c1)OCO2 (centres undefined) | 48.3% | 88.5% | 88.1% | 53.8% | 76.9% | 60.1% | -42.3% (active) | 66.1% | 43.2% | 75.6% | 36.6% | 18.5% | 39.4% | 39.1% | 66.9% | 71.1% | 16.5% | 67.2% | 32.3%
5 | Cc1cccc(C)c1N=c1oc2ccc(Cl)cc2nc1-c1ccccc1O | 78.6% | 88.1% | 88.6% | 112% | 97.2% | 55.9% | 82.9% | 96.7% | 90% | 89.7% | 120% | 105% | 83.6% | 90.9% | 92.1% | 106% | 99.5% | 90.8% | 80.5%
6 | CCNc1nc2cc(Nc3ccnc4cc(Cl)ccc34)ccc2o1 | 66.9% | 79.6% | 92.9% | 75% | 58% | 56.8% | 61.9% | 67.7% | 81.7% | 72.2% | 86.2% | 91.7% | 64.3% | 66.5% | 81.1% | 55.2% | 65.9% | 83.5% | 61%
7 | Clc1ccc(-c2ccc(CNCC3CCNCC3)o2)c(-c2ccccc2)c1 | -39.8% (active) | -12.1% (active) | -25.7% (active) | -78.3% (active) | -86.7% (active) | -39.3% (active) | -70.7% (active) | -79.5% (active) | -90.2% (active) | -76.3% (active) | -94.2% (active) | -85.4% (active) | -86.5% (active) | -88.2% (active) | -82% (active) | -86.1% (active) | -90.3% (active) | -75.3% (active) | -83.3% (active)
8 | Cc1cccc(-c2cn3ccnc3c(-c3ccc4ncn(Cc5ccccc5)c4c3)n2)c1 | 90.9% | 98.8% | 101% | 90.3% | 89.9% | 71.3% | 71.6% | 85.1% | 78.6% | 88.6% | 85.8% | 125% | 71.6% | 98% | 92.8% | 85.7% | 92.7% | 120% | 102%
9 | Cn1cc(-c2nc(-c3c[nH]c4c(Cl)nccc34)cs2)c2cc(F)ccc21 | 104% | 95.5% | 102% | 88.5% | 98.3% | 98.2% | 90.2% | 74.5% | 94.7% | 99.8% | 97.4% | 120% | 100% | 106% | 114% | 105% | 107% | 70.2% | 99.9%
10 | COc1ccc(C(=O)Cn2c(C(=O)c3ccccc3)nc3ccccc32)cc1 | 28.2% | 38.5% | 78.7% | 40.6% | 8.51% (active) | 54.7% | -28.1% (active) | 31.8% | 43.6% | 51% | 36.7% | 46.6% | 37.6% | 13.1% | 52.9% | 12.2% | 15.1% | 54.3% | 6.97% (active)
11 | O=C(/C(=C\c1ccc([N+](=O)[O-])cc1)S(=O)Cc1ccc(Cl)cc1)c1ccc(Cl)cc1 (centres undefined) | 84.5% | 92.9% | 89.5% | 96.1% | 76.3% | 83.6% | 37.5% | 93.8% | 32.1% | 74.7% | 77.7% | 92.7% | 76.2% | 52.4% | 64% | 90.5% | 99.1% | 100% | 63.3%
12 | COc1cc(/C=C\c2cc(/C=C\c3ccc(O)c(OC)c3)n(C(=O)COc3ccccc3)n2)ccc1O | 1.6% (active) | 9.96% (active) | 30.8% | 8.39% (active) | 7.6% (active) | 14.4% | -39.3% (active) | 8.68% (active) | 1.27% (active) | 79.3% | 9.09% (active) | 7.21% (active) | 11.3% | -44.5% (active) | 12% | 15.5% | -10.3% (active) | 30.5% | 6.75% (active)
13 | CNCCOc1nc2c3cnccc3cc(-c3cc(OC)c(OC)c(OC)c3)c2c2ccncc12 | -49.1% (active) | -42.5% (active) | -4.74% (active) | -39% (active) | -46.8% (active) | -20.8% (active) | -62.7% (active) | -8.59% (active) | -96.7% (active) | -61.2% (active) | -13.7% (active) | -80.2% (active) | -9.1% (active) | -85.7% (active) | -9.41% (active) | -20.7% (active) | -59.5% (active) | -43.1% (active) | -67.8% (active)
14 | C#Cc1cccc(NC(=O)c2cccc(NC(=O)CCl)c2)c1 | -77.6% [8.25 µM] (active) | -32% [8.25 µM] (active) | 58.8% [8.25 µM] | -24.9% [8.25 µM] (active) | -60.8% [8.25 µM] (active) | -65.3% [8.25 µM] (active) | -65.8% [8.25 µM] (active) | 1.7% [8.25 µM] (active) | -71.8% [8.25 µM] (active) | -53% [8.25 µM] (active) | 4.82% [8.25 µM] (active) | -80.3% [8.25 µM] (active) | -80.5% [8.25 µM] (active) | -20.9% [8.25 µM] (active) | 8.4% [8.25 µM] (active) | 21.9% [8.25 µM] | -97.1% [8.25 µM] (active) | 28.1% [8.25 µM] | 0.864% [8.25 µM] (active)
15 | COc1cc(-c2cc(-c3ccc(N(C)C)cc3)nc(N3CCOCC3)c2C#N)cc(OC)c1OC | 60% | 19.9% | 35.8% | -36.8% (active) | 15.2% | 4.13% (active) | 0.156% (active) | 26.9% | -38.5% (active) | 19.9% | 52.4% | 31.1% | 25.2% | -43.2% (active) | 36% | -20.9% (active) | 47.3% | 24.3% | -61.5% (active)
16 | O=C1c2cccc3c(-c4ccc5c(c4)ncn5C4CCCCC4)ccc(c23)C(=O)N1c1nc2ccccc2s1 | 86.4% | 84.1% | 91.7% | 82% | 94.8% | 76% | 78.2% | 100% | 93% | 89.8% | 105% | 93% | 74% | 105% | 94.1% | 90.4% | 95.7% | 101% | 93.8%
